Source: PubChem BioAssay
Measles CPE: protection of cells from measles virus. Measles virus-infected cells, CPE protection, absorbance. protection (pct of control), % at 4 µM. 140,000 compounds, 1.5% hits. AID 841; in the data active means protection mostly above about 24%, no sharp cut-off; inactive means mostly below about 26%
CYP2C9 inhib: blocks human cytochrome P450 2C9; 96,000 compounds, 20% hits; CYP2C9 Supersomes, luciferin-H conversion, luminescence; AID 777; inhibition, % at 5 µM; P11712;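 active means blocking of liver enzyme CYP2C9 beyond about 50% at 5 µM, limit read from the data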
CYP2C19 inh: blocks human cytochrome P450 2C19; 96,000 compounds, 21% hits; inhibition, % at 5 µM; CYP2C19 Supersomes, luciferin-H EGE luminescence, 30 min;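 active means CYP2C19 inhibition above a set limit at 5 µM in the primary screen, cut at about 50% in these data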;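 further: plate controls were negative control wells for no effect and 2.5 mM tranylcypromine positive control for full effect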
Target sequence (P33261 whole entry, looked up): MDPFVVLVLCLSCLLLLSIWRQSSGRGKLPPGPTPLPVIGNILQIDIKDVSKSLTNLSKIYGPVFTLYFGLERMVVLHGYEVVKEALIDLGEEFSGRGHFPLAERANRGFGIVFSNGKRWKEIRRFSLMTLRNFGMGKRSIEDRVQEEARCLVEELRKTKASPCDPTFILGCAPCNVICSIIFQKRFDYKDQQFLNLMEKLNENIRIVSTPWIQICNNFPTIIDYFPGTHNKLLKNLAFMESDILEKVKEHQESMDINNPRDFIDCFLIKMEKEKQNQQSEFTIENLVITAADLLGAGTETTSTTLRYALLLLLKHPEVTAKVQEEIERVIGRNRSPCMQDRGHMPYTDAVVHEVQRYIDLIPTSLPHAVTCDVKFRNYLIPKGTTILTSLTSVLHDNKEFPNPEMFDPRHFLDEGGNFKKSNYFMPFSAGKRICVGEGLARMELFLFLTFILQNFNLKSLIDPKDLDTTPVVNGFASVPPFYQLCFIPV
CYP2C19 activ: cytochrome P450 2C19 (human) activation; recombinant CYP2C19, luciferin-H EGE luminescence; active compounds read high; 0 = fully inhibited enzyme, 1 = untreated enzyme; 96,000 tested, under 10 active; P33261; activation factor at 5 µM;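 active means activation factor of at least 2 at 5 µM in the primary screen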;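 further: 0 = wells with 2.5 mM tranylcypromine and 1 = vehicle-only wells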
CYP2C9 act: CYP2C9 (human) activation; P11712; recombinant CYP2C9, luciferin-H conversion, luminescence; active compounds read high; factor 1 = untreated enzyme, 0 = blocked; activation factor at 5 µM; 96,000 compounds, 1.4% hits;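 active means activation factor of 2 or more for CYP2C9 at a 5 µM dose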;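 further: 0 = sulfaphenazole-blocked wells and 1 = vehicle-only wells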
Active calls of the source: *; / = no result given. Sampled rows, rich in hits. Any-hit rate of the full collection: about 22%.

SMILES | Measles CPE | CYP2C9 inhib | CYP2C19 inh | CYP2C19 activ | CYP2C9 act
Cc1c(Cl)cnc(NC(=O)COC(=O)CCc2nc3ccccc3s2)c1Cl | 14.7 | / | / | / | /
CCOC(=O)c1sc(NC(=O)c2cccc(S(=O)(=O)N3c4ccccc4CC3C)c2)cc1C (centres undefined) | 3.5 | / | / | / | /
Cc1cc(NS(=O)(=O)c2ccc(N)cc2)no1 | 10.7 | / | / | / | /
O=C(c1cc2sccc2n1Cc1ccc(F)cc1)N1CCN(c2nc3ccccc3s2)CC1 | 5.3 | / | / | / | /
COc1ccccc1Nc1nc(-c2cccs2)cs1 | 29.1 | 72.4* | 83.1* | 0.2 | 0.3
O=C(CCC(=O)c1cccs1)NCC(=O)Nc1ccc(F)c(F)c1F | 9.3 | / | / | / | /
COc1ccc(N(CC(=O)Nc2cc(C)ccc2OC)S(=O)(=O)c2c(C)noc2C)cc1 | 5.3 | 66.9* | 64.5* | 0.4 | 0.3
NCC(O)COCCC12CC3CC(CC(C3)C1)C2 (centres undefined) | 2.1 | 25.2 | 87.9* | 0.1 | 0.7
O=S(=O)(NCc1cccs1)c1cccc2cccnc12 | 13.3 | -183.7 | 27.8 | 0.7 | 2.8*
Cc1ccc(SCc2noc(C(=O)NCC3CCCO3)c2C(=O)O)cc1C (centres undefined) | 11.5 | 45.5 | 16.3 | 0.8 | 0.5
CC(=O)Nc1ccccc1-c1nc2ccccc2nc1OCC(=O)c1ccc2ccccc2c1 | 16.3 | 67.9* | 19.9 | 0.8 | 0.3
Cc1ccc(S(=O)(=O)CCc2nc3ccccc3n2CCC#N)cc1 | 15.5 | -1.8 | 51.1* | 0.5 | 1
O=C(CSCc1ccccc1)Nc1cccc(C(=O)Nc2ccccc2C(=O)O)c1 | 7.0 | 95.2* | 10.1 | 0.9 | 0
Cc1cc(C)n(-c2cc(N3CCN(S(=O)(=O)c4ccc(Br)cc4)CC3)ccc2[N+](=O)[O-])n1 | 8.3 | / | / | / | /
Cc1ccc2cc(CN(Cc3ccc4c(c3)OCO4)Cc3nnnn3Cc3ccco3)c(=O)[nH]c2c1 | 16.0 | 84.5* | 80.1* | 0.2 | 0.2
Cc1cccc(NC(=O)c2cc(NC(=O)c3ccco3)ccc2Cl)n1 | 8.5 | 34.1 | 13.5 | 0.9 | 0.7
Cc1ccccc1/C=C/c1nc2ccccc2c(=O)n1CCc1ccccc1 | 1.2 | / | / | / | /
O=C(c1noc2c1CCCCC2)N1CCOCC1 | 3.5 | 58.3* | 17.3 | 0.8 | 0.4
O=C(Nc1ccc2c(c1)OCCO2)c1ccc(Cl)c([N+](=O)[O-])c1 | 20.2* | / | / | / | /
CCN(CC)c1ccc(C(=O)OCC(=O)NC2CCCCC2C)cc1 (centres undefined) | 32.2 | -25.5 | 49.4 | 0.5 | 1.3
O=C1CC(c2ccc3c(c2)OCO3)c2cc3c(cc2N1)OCO3 (centres undefined) | 10.4 | 60.3* | 64.4* | 0.4 | 0.4
Cc1ccc(-c2noc(CCC(=O)NCCN3CCOCC3)n2)cc1 | 18.9 | 6.3 | 24.4 | 0.8 | 0.9
Cc1ccc(C)c(NC(=O)c2ccc(N(C)S(C)(=O)=O)cc2)c1 | 10.1 | 51.4* | 14.2 | 0.9 | 0.5
O=C(COc1ccccc1)N1CCN(c2nnc(-c3ccccc3)c3ccccc23)CC1 | 11.8 | 74.2* | 74.3* | 0.3 | 0.3
Cc1cc(=O)oc2cc(OCC(O)CN3CCc4ccccc4C3)ccc12 (centres undefined) | 2.4 | 100.3* | 64.8* | 0.4 | 0
SMILES | Measles CPE | CYP2C9 inhib | CYP2C19 inh | CYP2C19 activ | CYP2C9 act
CC1(C(=O)NC2CCCCCCC2)CCC(=O)N1Cc1cccs1 (centres undefined) | 27.6 | -28.2 | 71.3* | 0.3 | 1.3
O=C(C1COc2ccccc2O1)N1CCN(c2ccc(F)cc2)CC1 (centres undefined) | 5.9 | 74.9* | 85.8* | 0.1 | 0.3
COC(=O)/C=C(\C)NC(=O)c1ccccc1Cl | 22.4 | 11.3 | 80.1* | 0.2 | 0.9
Cn1nnnc1SCC(=O)Nc1c(Cl)cccc1Cl | 4.8 | 15.3 | 9.5 | 0.9 | 0.8
Cn1c(=O)cc(SCC(=O)NCc2cccnc2)c2ccccc21 | 6.8 | / | / | / | /
CC(C)C1C(C#N)=C(N)Oc2n[nH]c(C(C)(C)C)c21 (centres undefined) | 5.7 | 7.3 | -1.5 | 1 | 0.9
CCN(CC)CCNC(=O)C1c2ccccc2C(=O)N(CCOC)C1c1ccc(F)cc1 (centres undefined) | 26.2 | -29.2 | -33.4 | 1.3 | 1.3
CCOc1ccc2c(c1)-c1c(ssc1=S)C(C)(C)N2C(=O)CSC1=NCCS1 | 4.2 | / | / | / | /
